Consider eight molecules from PubChem BioAssay (NCI).

What all share (assay): NCI-60 one-dose screen, 48 h (100 = growth as untreated, 0 = no growth, -100 = all killed)
Holding throughout (details): 10 µM unless noted

In assay [1] the test system is HCT-15 colon.
The test system of assay [2] is HT29 colon.
The test system of assay [3] is SNB-75 CNS.
Assay [4] relates to SNB-19 CNS.
Assay [5] has as its system PC-3 prostate.
In assay [6] the test system is SK-MEL-5 melanoma.
Assay [7] has as its system UACC-62 melanoma.
The subject of assay [8] is LOX IMVI melanoma.
Assay [9] has as its system SK-MEL-28 melanoma.
The test system of assay [10] is SK-MEL-2 melanoma.
Assay [11] relates to EKVX NSCLC.
For assay [12], the system named is SN12C renal.
For assay [13], the system named is UO-31 renal.
The test system of assay [14] is TK-10 renal.
For assay [15], the system named is ACHN renal.
In assay [16] the test system is CAKI-1 renal.
Assay [17] has as its system A498 renal.
Assay [18] relates to CCRF-CEM leukemia.
In assay [19] the test system is MOLT-4 leukemia.
Assay [20] relates to U251 CNS.

Each structure is given as a SMILES string. This is part of a sample that, as a whole, favours compounds with a hit. Of some 83,000 tested, about 20% had one in any assay.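 Growth was measured after 48 h exposure to one concentration of compound in 96-well plates. Values under 10 count as active.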 Unmarked numbers belong to inactive results. The source made the active and inactive calls.

Turning to `COc1cc(/C=C2/C=C(c3ccccc3)N(CCc3ccc(S(N)(=O)=O)cc3)C2=O)cc(OC)c1OC`, the growth in [1] was 100%; in assay [2], 94.7%; in assay [3] it was 71.9%; in [4], 101%; in assay [5] it was 44.2%; in assay [6] it was 90.7%. For the same molecule, the growth was 89.6% in [7]; 101% in assay [8]; 119% in assay [9]; 104% in assay [10]; 105% in assay [11]; 105% in assay [12]. Besides, the growth in assay [13] is 87.8%; in [14] it was 96.2%; in [15], 103%; in [16] it was 99.1%; in [17], 86.6%; in [18], 91%. Moreover, the growth in assay [19] is 83.1%.

Turning to `O=S(=O)(NCCCNc1nccc(-c2c(-c3ccc(F)c(O)c3)nc3sccn23)n1)c1ccccc1`, the growth in [1] is 68.5%; in assay [2], 51%; in [3], 105%; in [4] it was 104%; in assay [5], 61.5%; in [6], 51.1%. For the same molecule, the growth in assay [7] was 5.45% (active); in assay [8] it was 18%; in [9], 24.1%; in assay [10], 24.9%; in [11], 106%; in [12], 59%. The growth is 31.1% in assay [13]; 120% in [14]; 52.3% in [15]; 55.9% in [16]; 104% in assay [17]; 38.2% in assay [18]. In addition, the growth in [19] is 50.9%.

Take `CCOC(=O)C1=C(N)Oc2c(sc3c(F)cccc23)C1c1ccc(O)cc1` (stereo unspecified): the growth in [1] is 24.2%; in assay [2] it was 30.7%; in [3] it was 31.3%; in assay [4], 48.9%; in assay [5], 26%; in [6], 18%. Also, the growth is 26.3% in assay [7]; 36.4% in assay [8]; 46% in assay [9]; 14.3% in assay [10]; 42.4% in assay [11]; 56% in assay [12]. The growth is 30.1% in [13]; 74% in [14]; 42.3% in [15]; 57.6% in [16]; 43.2% in assay [17]; 20.3% in [18]. In addition, the growth in assay [19] is 9.73% (active).

Regarding `N#Cc1ccc2c(c1)C(=O)c1c-2n(CCCN)c(=O)c2cc([N+](=O)[O-])ccc12`, the growth in [1] was -90.8% (active); in [2], -100% (active); in assay [3] it was -100% (active); in assay [4], -85.1% (active); in [5], -74.4% (active); in [6], -100% (active). Further, the growth in assay [7] was -100% (active); in assay [8], -100% (active); in [9], -100% (active); in assay [10] it was -52.2% (active); in assay [11] it was -88% (active); in assay [12], -100% (active). The growth was -100% (active) in assay [13]; -100% (active) in assay [14]; -100% (active) in [15]; -91.4% (active) in assay [16]; -39.3% (active) in assay [17]; -72.6% (active) in assay [18]. The growth in assay [19] is -62.2% (active).

In the case of `CC1CN(S(=O)(=O)c2oc(-c3ccc(Cl)cc3)nc2C#N)CC(C)O1` (stereo unspecified), the growth is -26.5% (active) in assay [1]; 58.5% in assay [2]; 91.1% in assay [3]; 97.5% in [4]; 90.2% in assay [5]; 92.7% in assay [6]. Besides, the growth in assay [7] was 96.7%; in assay [8], 8.2% (active); in assay [9], 97.9%; in [10], 75.5%; in assay [11], 101%; in [12], 85.5%. In addition, the growth in [13] was 90.4%; in [14] it was -54% (active); in assay [15] it was 28.1%; in assay [16], 91.2%; in assay [17], 78.7%; in assay [18] it was -2.97% (active). Further, the growth in [19] is -10.6% (active).

For `Nc1c(C(=O)Nc2ccccc2C(F)(F)F)sc2nc3c(cc12)CCC3`, the growth in [1] is 97.3%; in [2] it was 94.3%; in assay [3] it was 97.4%; in assay [20], 93.9%; in assay [5] it was 100%; in assay [6], 98.6%. The growth is 81% in assay [7]; 110% in assay [8]; 94.5% in [9]; 102% in [10]; 97.1% in assay [11]; 101% in assay [12]. The growth is 98% in [13]; 89.9% in assay [14]; 99.6% in [15]; 101% in assay [16]; 95.1% in assay [17]; 101% in assay [18]. Moreover, in [19], the growth was 88.1%.

In the case of `COc1cc2c(cc1OCCCN1CCN(CCCOc3cc4c(cc3OC)C(=O)N3CC(F)(F)C[C@H]3C=N4)CC1)N=C[C@@H]1CC(F)(F)CN1C2=O`, the growth is 101% in assay [1]; 60.1% in [2]; 2.55% (active) in assay [3]; 7.49% (active) in assay [20]; 68.5% in [5]; 20.6% in [6]. Besides, the growth was 76.2% in [7]; 12% in assay [8]; 99.3% in [9]; 90.6% in [10]; 197% in assay [11]; 54.7% in assay [12]. Moreover, the growth was 82.4% in assay [13]; 115% in [14]; 78.3% in assay [15]; 35% in assay [16]; 86.1% in assay [17]; -28.2% (active) in assay [18]. Further, the growth in [19] is 26.9%.

`O=C(O)CCCN1C(=O)/C(=C/c2cn(-c3ccccc3)nc2-c2ccc([N+](=O)[O-])cc2)SC1=S`: the growth in assay [1] is 35.8%; in [2], 87.1%; in assay [3], 95.7%; in assay [20], 38.2%; in assay [5] it was 56.4%; in assay [6], 52.7%. For the same molecule, the growth in [7] was 47%; in assay [8] it was 46.2%; in assay [9], 49.4%; in assay [10], 77.6%; in assay [11] it was 67%; in assay [12] it was 50%. The growth is 40.2% in assay [13]; 78.2% in assay [14]; 56.8% in assay [15]; 65.1% in assay [16]; 27.6% in assay [18]; 54.5% in assay [19].
